Records with an inconclusive call do not appear. Active and inactive are the calls of the source. Calls follow the shape of the dose curve; as a rule, active = well fitted curve in the direction sought with a large enough effect; inconclusive = small, poorly fitted or top-dose-only effect, or another doubt; inactive = no such curve, though single readings can be large; an effect the other way counts as inactive or inconclusive.
Tests used:
[1] = qHTS for Inhibitors of Plasmodium falciparum (DD2) proliferation (AID 504314);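 also: parasite DNA measured by SYBR Green fluorescence after red cell lysis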
How it was run: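 P. falciparum Dd2 is grown in erythrocytes with test compound for 72 h at 37C under 5% CO2. Growth is scored by SYBR Green I fluorescence after detergent lysis, relative to artemisinin (0.29 uM) and DMSO controls.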

[2] = qHTS for Inhibitors of Plasmodium falciparum (GB4) proliferation (AID 504315); also: nearly all actives have a fitted effect of over 50% in size
How it was run: (§1)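 Parasite growth measured as SYBR Green DNA fluorescence (ex 485, em 535 nm) after overnight lysis following 72 h culture at 37 °C, 0.3% parasitemia, 2.5% hematocrit. Values normalized against DMSO and 0.29 uM artemisinin controls, with plate-stack correction.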

[3] = qHTS for Inhibitors of Plasmodium falciparum (7G8) proliferation (AID 504316); also: series mostly up to about 6.7 µM; nearly all actives have a fitted effect of over 65% in size
How it was run: as §1

[4] = qHTS for Inhibitors of Plasmodium falciparum (HB3) proliferation (AID 504318); also: nearly all actives have a fitted effect of over 60% in size
How it was run: as §1

[5] = qHTS for Inhibitors of Plasmodium falciparum (CP250) proliferation (AID 504320)
How it was run: as §1

Measured: Potency

C=CCOC(=O)N[C@H](C(C(=O)OC)=C(C)NCc1ccccc1)c1ccc(C)cc1
inactive: [1] | [2] | [3] | [4] | [5]

COC(=O)CCC(=O)OC1(C)C(=O)C=C2C=C(C3CC3)N(CC3CC3)C=C2C1=O (stereo not given)
inactive: [1]

CCCCC1=CC2=CC(=O)C(C)(OC(=O)CC)C(=O)C2=CN1C1CCCC1 (stereo not given)
inactive: [1] | [2] | [3] | [4] | [5]

COC(=O)C1=C(C(=O)OC)[C@@H]2N(C)c3ccc(OC)cc3[C@@]23C[C@@H](C(=O)OC)N(C(C)=O)C3=N1
inactive: [1] | [2] | [3] | [4] | [5]

COC(=O)N[C@@H](c1cccc(C)c1)C(C(C)=O)C(=O)OC (stereo not given in full)
inactive: [1] | [2] | [3] | [4] | [5]

CCN1C(=O)N[C@@H](c2cccs2)C(C(C)=O)=C1C
inactive: [1] | [2] | [3] | [4] | [5]

C=CCN1C=C2C(=O)C(C)(OC(=O)c3cnc4ccccc4n3)C(=O)C=C2C=C1/C=C/COC (stereo not given)
inactive: [1] | [2] | [3] | [4] | [5]

C=CC1=C2C=C(C3CC3)N(Cc3ccco3)C=C2C(=O)C(C)(OC(=O)c2ccco2)C1=O (stereo not given)
inactive: [1] | [2] | [3] | [4] | [5]

CCCCC1=CC2=CC(=O)C(C)(OC(=O)CC)C(=O)C2=CN1CC(C)C (stereo not given)
inactive: [1] | [2] | [3] | [4] | [5]

COC(=O)CCCC1=CC2=C(c3ccccc3)C(=O)C(C)(OC(=O)C3CCCC3)C(=O)C2=CN1CC(C)C (stereo not given)
inactive: [1] | [2] | [3] | [4]

Reference: PubChem BioAssay (NCATS)
